Measurements reported in the supplement of paper PMC6555819.

The sequences below were run on VDR:RXRa (NR concentration 270 nM, RXRa partner concentration 90 nM) (assay: PBM binding z-score (relative to random genomic background probes); higher = stronger binding; sequences stand for … in GC…GCGATTGACAGCGTAGAATGAAGG).
Method: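 Protein-binding microarray (Agilent 4x180K custom design, double-stranded 60-nt probes: 5' GC cap, 34-nt variable region, 24-nt constant primer region; full probe sequence given). Purified or IVT nuclear receptor:RXRα heterodimers (3:1 NR:RXRα, mostly 270:90 nM) or homodimers were incubated for 1 h in PBS with 2% milk and no ligand, then detected with Alexa488 antibodies. Fluorescence from o1-orientation probes (~5 replicates averaged) was converted to z-scores against 500 random hg19 background probes. Variable regions are seed direct-repeat (DR0–DR5) sites, all their single-nucleotide variants and half-site ablations.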
For CGAACTAGGTCATCCAGGACCGTGAATACATTGA, the PBM binding z-score was 2.39.
In the case of GATACAGGGTCAAGGTCAGAGTACGCGTATTGAT, the PBM binding z-score is reported as 5.53.
Work on ATCGAAAGGTCGACGCGGTGAGTATACACCGTTT yielded a PBM binding z-score of 3.04.
For AGTCAAAGGTCATCTAGGTAACGTAAGATATGCT, the PBM binding z-score was 6.04.
In the case of CGTCAAAGTTCAACTGAGGTAACGTAAAGCACGC, the PBM binding z-score is reported as 5.16.
In the case of TTGCCTAGGTCATTGGGCCAGTATAGTACGCATC, the PBM binding z-score is reported as 2.27.
Work on TCTCGGAGGACACCAAAGGTCAGAGCTCGACATC yielded a PBM binding z-score of 3.38.
TAGCCGAGGTCATTCAGGGGCCAGTATAGAAAGC was tested, and the PBM binding z-score was 5.89.
TACCCTAGGTCATTCAGGGGCCAGTATAGAAAGC gave a PBM binding z-score of 3.44.
For ATCGAAAGGTCAAGGTGAGTATAGAGAAAGGGAA, the PBM binding z-score was 5.32.
CCTAGTGGGCCAAGGTCATTGATCAGTCAAAGCA showed a PBM binding z-score of 3.33.
In the case of CCGACTGGGGCAAGGTCACCATAACGCACAGCCA, the PBM binding z-score is reported as 3.26.
ATATGTAGGTTAGCTGGGGTCATTCACACTAGGC gave a PBM binding z-score of 6.32.
CAAACCAGGTCAAGAGGTCAAAGTCCGCTTCCCG showed a PBM binding z-score of 6.45.
With CGAACTAGGTCTAAGGACAGTGAAAGGCGACGTA the PBM binding z-score was -0.556.
Sequence CCGAGAAGGTTACGAGGGGGCATTCAGTGCGAAT has a PBM binding z-score of 6.24.
TCTGCTAGGTCAACGATGGTCAGTTAATCTGCTA gave a PBM binding z-score of 1.62.
For AATACAGGGTCACGAGGCCAGAGTAGGTACGAAT, the PBM binding z-score was 5.41.
For ACTAGTTGGTCAGCTGAGGTCACACCCAATTCGG, the PBM binding z-score was 4.19.
Work on CCTACTGGTCCAAGGTCATTGATCAGTCAAAGCA yielded a PBM binding z-score of 3.79.
CGTCCAAGGTCACGGTCAGTGAAAGAGACTCGAA was tested, and the PBM binding z-score was 5.13.
With AATACGGGGTCACTAGGCCAGAGTAGGTACGAAT the PBM binding z-score was 6.16.
For CGTCAAAGTTCAACTAAGGTTACGTAAAGCACGC, the PBM binding z-score was 6.11.
CTATGTAGGTTAGGGGGGTCATTCAGTTTGAAAG gave a PBM binding z-score of 7.68.
With ATATGTAGGTTAGCTGGGGTCCTTCAGACTAGGC the PBM binding z-score was 0.978.
With CGAACAAGGTCATCCAGGACAGTGAATACATTGA the PBM binding z-score was 6.39.
CGAACGAGGTCAAAGGACAGTGAAAGGCGACGTA showed a PBM binding z-score of 5.02.
Work on CGAACGAGGTCATTGACAGGACAGTGAATAGTAA yielded a PBM binding z-score of 5.64.
CCGAGGAGGTTACGAGGGGGCATTCAGTGCGAAT was tested, and the PBM binding z-score was 6.29.
CCTACTCGGCCAAAAAGGTCATTGATGCCGATAA gave a PBM binding z-score of 4.9.
TAGCCTAGGTCATGCGGGCCAATATAGTGTCGGC gave a PBM binding z-score of 3.64.
ATCGAAAGGTCGAAGGTGAGCATACCCACCCGAA gave a PBM binding z-score of 2.63.
For CAAACTAGGTCACCGAAAGGTCAAAGTCCGCATG, the PBM binding z-score was 6.46.
For AGAATGAGGTCAAGATCAGGGAAACAGAATACAT, the PBM binding z-score was 4.93.
Sequence TCTCGGAGGAAACGAAAGGTCAGAGCTCGACATC has a PBM binding z-score of 2.44.
CGAACTAGGTCAAGGACAGTAAATCTCCGCACGC showed a PBM binding z-score of 1.33.
AGTCAAAGTTCAGGACGAGGTAACGTTAAGCACG was tested, and the PBM binding z-score was 2.97.
For CGTCAAACTTCAACTAAGGTAACGTAAAGCACGC, the PBM binding z-score was 0.382.
For TATTCAGGGTCAAAGGCCAGAGTACGAATGTCGA, the PBM binding z-score was 5.12.
With TACCCTAGGTCATGGGCCAGTATACCACGCGAAC the PBM binding z-score was 2.67.
